From the supplement of paper PMC13380429

Test system: Vero E6 infected with SARS-CoV-2
Test: inhibition of SARS-CoV-2 cytopathic effect; higher = more antiviral protection, active = above 15
Details: 48 h

Measured: inhibition of SARS-CoV-2 cytopathic effect

CN1CCN(c2c(F)cc3c(=O)c(C(=O)O)cn(CCF)c3c2F)CC1 [fleroxacin]
inactive: 1 nM -1.94% | 8.33 nM -0.15% | 100 nM 1.24% | 833.33 nM 0.81% | 10000 nM -1.08%

C[C@@]1(O)[C@H](O)[C@@H](CO)O[C@H]1n1ccc(N)nc1=O
inactive: 1 nM 5.4% | 8.33 nM -1.76% | 100 nM -3.15% | 833.33 nM -5.49% | 10000 nM -2.07%

CC(=O)[C@@]1(O)CC[C@H]2[C@@H]3C=C(Cl)C4=CC(=O)[C@@H]5C[C@@H]5[C@]4(C)[C@H]3CC[C@@]21C
inactive: 1 nM -4.45% | 8.33 nM -5.77% | 100 nM -6.29% | 833.33 nM -6.05% | 10000 nM -4.41%

COc1cc(C)c(/C=C/C(C)=C/C=C/C(C)=C/C(=O)O)c(C)c1C [acitretin]
inactive: 1 nM 0.15% | 8.33 nM -1.89% | 100 nM 0.02% | 833.33 nM -0.64% | 10000 nM -0.58%

CC(C)C(N)=O [isobutyramide]
inactive: 1 nM 4.35% | 8.33 nM 1.02% | 100 nM 2.22% | 833.33 nM 2.44% | 10000 nM 0.68%

COc1ccc(O)c(C(C)(C)C)c1.COc1ccc(O)cc1C(C)(C)C [butylated-hydroxyanisole]
inactive: 1 nM -2.13% | 8.33 nM -2.11% | 100 nM -2.79% | 833.33 nM 0.85% | 10000 nM -1.88%

CC(=O)NCCCCCC(=O)O [acexamic-acid]
inactive: 1 nM 1.78% | 8.33 nM 1.59% | 100 nM 0.61% | 833.33 nM 0.94% | 10000 nM 0.09%
